Experimental data taken from the supplement of paper PMC6805474.

Experiments:
[1] = test system: Schistosoma mansoni schistosomula (LE); assay: XTT viability relative to DMSO control; higher = more viable (less active); details: 72 h; 10 µM
Description: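 XTT/PMS was then added for a further 24 h (72 h total) and A450 was read. % viability = (sample - heat-killed control)/(DMSO control - heat-killed control) x 100, from duplicate wells in two independent experiments.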

[2] = test system: Schistosoma mansoni schistosomula (NMRI); assay: phenotypic severity score (0-4); higher = more antischistosomal effect, active = 2 or more; details: 10 µM
[3] = test system: Schistosoma mansoni schistosomula (Liberian); assay: drug effect (1 - score/DMSO control score) (fraction); higher = more antischistosomal effect, active = 0.5 or more; extreme values may be limits of the assay; details: 10 µM
Method in brief: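 A plate was valid only if its 0.1% DMSO wells averaged a score of at least 2. Those wells ran beside duplicate wells in which 50 Liberian-strain Schistosoma mansoni schistosomula each, transformed mechanically from cercariae and pre-incubated at least 12 h, met 10 µM compound in Medium 199 with 5% FCS at 37 °C, 5% CO2. Scoring was visual at 10× at 24, 48 and 72 h, from 3 (normal) to 0 (dead) in quarter-point steps. Drug effect was derived from the mean test-well score against the mean DMSO-well score, with negatives set to zero.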
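Wherever phenotypic severity score (0-4) is given: visual microscopic scoring of shape, motility and density changes versus 0.5% DMSO solvent controls, one point per descriptor, degeneracy or death scored 4, mean of duplicate wells.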

Structure (SMILES)	XTT viability [1] [%]	phenotypic severity score ([2]; 24 h)	phenotypic severity score ([2]; 48 h)	phenotypic severity score ([2]; 72 h)	drug effect ([3]; 24 h)	drug effect ([3]; 48 h)	drug effect ([3]; 72 h)
CN1CCN(c2nccc3[nH]c(-c4cccc(F)c4)cc23)CC1	66.3	0 (inactive)	2 (active)	4 (active)	0.0909 (inactive)	0.1 (inactive)	0.158 (inactive)
NC(CC(=O)c1ccc(Cl)cc1Cl)C(Cl)(Cl)Cl (configuration not stated)	69.2	0 (inactive)	0 (inactive)	0 (inactive)	0.0455 (inactive)	0.1 (inactive)	0.158 (inactive)
Nc1ncnc2c1c(Cc1cccc3ccccc13)nn2CC1CCNCC1	96.2	0 (inactive)	0 (inactive)	0 (inactive)	< 0 (inactive)	< 0 (inactive)	< 0 (inactive)
Cc1cc2ccccc2n1CC(=O)N1CC(C(=O)N2CCCCC2)Oc2ccccc21 (configuration not stated)		0 (inactive)	1 (inactive)	0 (inactive)	0.05 (inactive)	0.027 (inactive)	0.111 (inactive)
CC(C)n1ncc2c(C(=O)NCC(c3cccs3)N3CCOCC3)cc(-c3ccccc3)nc21 (configuration not stated)		2 (active)	0 (inactive)	1 (inactive)	0.273 (inactive)	0.5 (active)	0.4 (inactive)
Cc1cnc(CCNC(=O)c2cc(-c3ccc(Cl)cc3)cs2)[nH]1	79.7	1 (inactive)	1 (inactive)	0 (inactive)	0.136 (inactive)	0.45 (inactive)	0.509 (active)
N=C(N)c1ccc(-c2cc(-c3ccccc3)on2)cc1	91.6	2 (active)	1 (inactive)	0 (inactive)	0.182 (inactive)	0.65 (active)	0.455 (inactive)
COc1cc(OC)cc(C(=O)NCC2Cc3cc(Cl)cc(-c4ccncc4)c3O2)c1 (configuration not stated)	153	0 (inactive)	0 (inactive)	0 (inactive)	0.1 (inactive)	0.189 (inactive)	0.152 (inactive)
c1ccc(-c2cc(N3CCCCC3)c3ccccc3n2)nc1	59.9	1 (inactive)	0 (inactive)	1 (inactive)	0.15 (inactive)	0.243 (inactive)	0.389 (inactive)
CC(C)(C)c1cc(C(=O)N2CCN(c3nccnc3C#N)CC2)n(Cc2ccccc2)n1	120	0 (inactive)	0 (inactive)	1 (inactive)	< 0 (inactive)	0.027 (inactive)	0.0303 (inactive)
COc1ccc(N(CCc2cccc(C)n2)C(=O)C2CCCCC2)cc1	88.7	0 (inactive)	2 (active)	1 (inactive)	0.15 (inactive)	0.2 (inactive)	0.111 (inactive)
O=C(NC1=NCCS1)c1sc2cc(F)ccc2c1Cl	81	0 (inactive)	0 (inactive)	0 (inactive)	0.0909 (inactive)	0.1 (inactive)	0.0182 (inactive)
COC(=O)C1=C(C)NC(C)=C(C(=O)OC(C)C)C1c1cccc2nonc12 (configuration not stated)	63.2	2 (active)	0 (inactive)	0 (inactive)	0.15 (inactive)	0.189 (inactive)	0.111 (inactive)
O=C(Nc1nnc(-c2ccc(Cl)cc2)o1)c1cccc(C(F)(F)F)c1	-9.98	0 (inactive)	4 (active)	4 (active)	0.0909 (inactive)	0.25 (inactive)	0.945 (active)
CNC(=O)c1cc(S(=O)(=O)N2CCN(c3ccccn3)CC2)cs1	73.4	0 (inactive)	0 (inactive)	0 (inactive)	0.1 (inactive)	0.135 (inactive)	0.111 (inactive)
OC[C@H]1O[C@@H](n2c3ccc(Cl)cc3c3c(-c4cc5ccccc5o4)ncnc32)C(O)[C@H]1O (some centres not stated)	93.9	0 (inactive)	0 (inactive)	0 (inactive)	0.158 (inactive)	0.111 (inactive)	< 0 (inactive)
CN1CCN(S(=O)(=O)c2ccc(-c3ccc4c(Nc5ccc6nn[nH]c6c5)ccnc4c3)cc2)CC1	152	0 (inactive)	0 (inactive)	0 (inactive)	0.1 (inactive)	0.135 (inactive)	0.0909 (inactive)
Cc1cc(NC(=O)c2ccc(Oc3ccc(Cl)cc3O)o2)no1	99.6	0 (inactive)	0 (inactive)	0 (inactive)	0.1 (inactive)	< 0 (inactive)	0.111 (inactive)
COC(=O)c1c(NC(=O)c2cc3ccccc3oc2=O)sc2c1CCN(Cc1ccccc1)C2	76.3	0 (inactive)	3 (active)	2 (active)	0.4 (inactive)	0.222 (inactive)	0.556 (active)
C[C@H](c1ccc2c(c1)CCCC2)N(C)c1ncc2c(N)nc(N)nc2n1	39.1	0 (inactive)	0 (inactive)	0 (inactive)	0.2 (inactive)	0.278 (inactive)	0.438 (inactive)
COc1ccc(-c2onc(C(F)(F)F)c2-c2ccc(Cl)cc2)c(O)c1		0 (inactive)	0 (inactive)	0 (inactive)	0.15 (inactive)	0.167 (inactive)	0.188 (inactive)
COc1ccc(OC)c(NCc2ccc3nc(N)nc(N)c3c2Cl)c1	109	0 (inactive)	2 (active)	0 (inactive)	< 0 (inactive)	0.05 (inactive)	0.278 (inactive)

Structure (SMILES)	XTT viability [1] [%]	phenotypic severity score ([2]; 24 h)	phenotypic severity score ([2]; 48 h)	phenotypic severity score ([2]; 72 h)	drug effect ([3]; 24 h)	drug effect ([3]; 48 h)	drug effect ([3]; 72 h)
N#Cc1ccc(-c2cnc(N)c(-c3ccc(C(N)=O)cc3)n2)cc1	113	2 (active)	2 (active)	4 (active)	0.027 (inactive)	0.333 (inactive)	0.5 (active)
Cc1cccc(-c2nc(Nc3ccncn3)c3sccc3n2)n1	39.9	1 (inactive)	3 (active)	4 (active)	0.405 (inactive)	0.667 (active)	0.75 (active)
OCCc1ccc(Nc2nccc(-c3nnc4ccccn34)n2)cc1	109	0 (inactive)	1 (inactive)	4 (active)	0.2 (inactive)	0.556 (active)	0.562 (active)
COc1cccc(-c2nc3c(N4CCCC4)cccc3n2CC2CCCN2)n1 (configuration not stated)	158	4 (active)	4 (active)	4 (active)	0.35 (inactive)	0.778 (active)	0.75 (active)
CCC(Sc1nc2ccccc2o1)C(=O)Nc1nccs1 (configuration not stated)	7.06	2 (active)	4 (active)	4 (active)	0.182 (inactive)	1 (active)	1 (active)
COc1cc(NC(=O)Cc2nn(C)c(=O)c3ccccc23)ccc1Cl	104	0 (inactive)	0 (inactive)	0 (inactive)	0.105 (inactive)	0.111 (inactive)	0.0625 (inactive)
c1csc(-c2cnc3sc(NCC4CCOCC4)nn23)c1	95.7	0 (inactive)	0 (inactive)	0 (inactive)	0.182 (inactive)	0.55 (active)	0.345 (inactive)
CN1CCC(c2cc(-c3ccncc3)c(-c3ccc(F)cc3)[nH]2)CC1	94.6	0 (inactive)	0 (inactive)	0 (inactive)	< 0 (inactive)	0.0556 (inactive)	0.111 (inactive)
Nc1ccc(C(=O)Nc2ccc(-c3nc4ccccc4o3)cc2)cc1	64.2	0 (inactive)	0 (inactive)	0 (inactive)	0.0909 (inactive)	0.05 (inactive)	0.211 (inactive)
CC(C)(C)c1cc(C(=O)Nc2cccnc2)cc(C(=O)Nc2cccnc2)c1		0 (inactive)	0 (inactive)	0 (inactive)	< 0 (inactive)	0.0811 (inactive)	0.0556 (inactive)
CC(C)(C)n1nc(-c2ccccc2)c2c(N)ncnc21	106	1 (inactive)	0 (inactive)	0 (inactive)	0.182 (inactive)	0.2 (inactive)	0.127 (inactive)
CC(=O)Oc1ccccc1C(=O)Nc1ncc([N+](=O)[O-])s1	102	2 (active)	4 (active)	4 (active)	0.2 (inactive)	0.297 (inactive)	0.556 (active)
CNc1snc(C)c1C(=O)NCCOc1ccc(OC)cc1	91.3	1 (inactive)	0 (inactive)	0 (inactive)	0.0909 (inactive)	0.15 (inactive)	0.127 (inactive)
Cc1cc(C)cc(COc2ccc3c(C)c(CCC(=O)O)c(=O)oc3c2C)c1	79.3	1 (inactive)	1 (inactive)	0 (inactive)	0.136 (inactive)	0.2 (inactive)	0.127 (inactive)
Cn1c(=O)c2c(S(C)(=O)=O)snc2n(C)c1=O	-0.448	4 (active)	4 (active)	4 (active)	1 (active)	1 (active)	1 (active)
O=C1Nc2ccc(Br)cc2C12NCCc1c2[nH]c2ccccc12 (configuration not stated)	109	0 (inactive)	0 (inactive)	0 (inactive)	0.05 (inactive)	0.0811 (inactive)	0.167 (inactive)
c1ccc(Oc2ccc(-c3cc(C4CCOCC4)[nH]n3)cc2)cc1	98.4	0 (inactive)	0 (inactive)	0 (inactive)	0.182 (inactive)	0.35 (inactive)	0.127 (inactive)
COc1cccc(NC(=O)c2c(NC(=O)c3cccnc3)sc3c2CCC3)c1	94.4	0 (inactive)	0 (inactive)	0 (inactive)	0.25 (inactive)	0.222 (inactive)	0.438 (inactive)
COc1ccc(C2(C(=O)Nc3ccc(Br)cc3)CCCC2)cc1	91	0 (inactive)	0 (inactive)	1 (inactive)	0.25 (inactive)	0.389 (inactive)	0.5 (active)
CCN(CC)C(=O)N1CCN(C)CC1	95.5	0 (inactive)	0 (inactive)	0 (inactive)	0.15 (inactive)	0.222 (inactive)	0.375 (inactive)
CN(C)CCNC(=O)N1CCCN(c2ncnc3cc(-c4ccccc4)sc23)CC1	106	0 (inactive)	0 (inactive)	0 (inactive)	< 0 (inactive)	0.2 (inactive)	0.556 (active)
